We go through 92 compounds from PubChem BioAssay AID2314 (National Center for Advancing Translational Sciences (NCATS), 2010).

Screen size: about 300,000 compounds; about 37,000 (12%) were called active. What follows is part of a selection rich in actives, with near analogues and random picks from the rest. Unmarked numbers belong to inactive results. Cut-off read from the data, not from the text of the source: active = max response mostly above about 13% (no sharp cut-off); inactive = mostly below about 14%.

The assay in a line: Cycloheximide Counterscreen for Small Molecule Inhibitors of Shiga Toxin. Note: read at 38.3 µM for the half of the compounds with a filed dose; 0% is about no effect. The conditions noted are these: cell reporter, cycloheximide protein synthesis inhibition counterscreen; hits give high values. A general note: The purpose of a counterscreen is to sort out artefacts and off-target activity.
On to `O=C(NCc1cccc(Cl)c1)C1CCC(=O)N(C2CC2)C1` (configuration not stated), for which the max response was 0.588%.

In the case of `Cc1ccc(CCNC(=O)c2ccc3nc4ccccc4c(=O)n3c2)cc1`, the max response was 4.5%.

`O=C1CCC(=O)N(c2ccccc2)N1`: the max response was 4.98%.

For `O=C(Nc1ccc(Cl)cc1)Nc1ccc(Oc2cccnc2)nc1`, the max response is 46.4% (active).

For the compound `Cc1c([N+](=O)[O-])c(N)nn1C`, the max response was -1.77%.

Consider `CN(c1ccc(C(=O)NCCC2=CCCCC2)cc1)S(C)(=O)=O`, for which the max response was 35.4% (active).

Take `COc1ccc2c(CC(=O)N3CCc4cc(OC)c(OC)cc4C3)coc2c1`: the max response was -5.51%.

For `Cn1c(SCC(=O)C(C)(C)C)nnc1-c1ccccn1`, the max response was 18.9%.

As for `CCOC(=O)c1c(N)nn(C(=O)c2ccccc2)c1-c1ccccc1`, the max response was -1.7%.

Regarding `Cc1cc(C)cc(NC(=O)NCc2ccccn2)c1`, the max response was -2.88%.

Consider `Cc1ccccc1CN1CCNC(=O)C1CC(=O)NCCC1=CCCCC1` (configuration not stated), for which the max response is -4.14%.

As to `CC1(C)CC(=O)CC2(C1)NCC(c1ccccc1Cl)c1c2[nH]c2ccccc12` (configuration not stated), the max response is 2.51%.

For the compound `CNC(=O)/C(C#N)=C/c1c(F)cccc1Cl`, the max response is 15.7% (active).

In the case of `O=c1c2ccccc2ncn1CCCCOc1ccccc1F`, the max response is 1.24%.

Turning to `C=CCNC(=O)COc1coc(CN2CCN(Cc3ccccc3)CC2)cc1=O`, the max response was -1.91%.

`CC(CC(=O)N1CCN(S(=O)(=O)c2ccccc2)CC1)n1cncn1` (configuration not stated): the max response is -1.89%.

Consider `CSCCC(NS(=O)(=O)c1ccc(C)cc1)C(=O)NCCc1c[nH]c2ccccc12` (configuration not stated), for which the max response is -3.49%.

Turning to `CCOc1ccc(-c2noc(CCC(=O)NC3CCCC3)n2)cc1OC`, the max response is -5.32%.

For the compound `COc1ccc(/C(O)=C2/C(=O)C(=O)N(CCCN(C)C)C2c2ccccc2)cc1OC` (configuration not stated), the max response was 5.45%.

For `CCCNC(=O)C(=O)Nc1cc2c3c(c1)CCC(=O)N3CCC2`, the max response was -6.21%.

On to `CC1(C)CCSC(/C=C/c2ccccc2)=N1`, for which the max response is 32.8% (active).

`N#CCC(=O)N/N=C/c1cn(Cc2ccc3ccccc3c2)c2ccccc12`: the max response is 1.05%.

As for `Cc1ccc(Nc2nnc(SCc3ccccc3)s2)cc1`, the max response is 24.5% (active).

`Cc1cc(NS(=O)(=O)c2ccc(NC(=S)NC(=O)c3ccc(F)cc3Cl)cc2)no1`: the max response was -1.71%.

For `COc1ccc(S(=O)(=O)NCC(=O)NCc2cc(=O)n(C)c(=O)n2C)cc1F`, the max response is -6.78%.

As to `O=S(=O)(c1cccc2nonc12)N1CCN(c2cccc(Cl)c2)CC1`, the max response is 0.53%.

In the case of `CCOC(=O)N1CCC(N2Cc3cccc(C(=O)Nc4ccc(S(=O)(=O)N(CC)CC)cc4)c3C2=O)CC1`, the max response is -7.45%.

On to `CC(C)N(Cc1ccccc1)C(=O)COC(=O)c1cnccn1`, for which the max response was -3.2%.

On to `CC(=O)NCCc1nc2cc(NC(=O)c3ccccc3)ccc2n1C`, for which the max response is 20.2%.

For the compound `COc1ccc(-n2nc(C(=O)NCC(=O)N3CCCCCC3)c3ccccc3c2=O)cc1Cl`, the max response is 1.06%.

`COc1ccc(C/C(C)=N/NC(=O)c2ccncc2)cc1`: the max response was 3.76%.

Turning to `COc1ccc(S(=O)(=O)N(CC(=O)NCc2ccco2)c2ccc(F)cc2)cc1`, the max response was -2.34%.

Take `Cc1ccc2nc(-c3ccc(NC(=O)CN(C)S(=O)(=O)c4ccccc4)cc3)sc2c1`: the max response was 41.9% (active).

Regarding `CCCCCn1c(=O)[nH]c2cc(C(=O)NCCCN3CCCCC3C)ccc2c1=O` (configuration not stated), the max response is -2.4%.

Consider `CC(Cc1cccs1)NCc1ccc(Cl)cc1` (configuration not stated), for which the max response is 8.85%.

As for `CCN(CC)CCNCC(=O)Nc1ccc(Oc2ccccc2)cc1`, the max response was -2.52%.

For the compound `COc1ccc(-n2c(C)nc3c(cnn3-c3ccccc3)c2=O)cc1`, the max response was -2.87%.

As to `Cc1ccccc1Nc1nc(-c2cccnc2)cs1`, the max response was 40.6% (active).

Regarding `O=C(Nc1cccc(NC(=O)c2ccccc2[N+](=O)[O-])c1)c1ccccc1Cl`, the max response was -2.59%.

Take `Cc1c2cnn(CC(=O)NCc3ccccn3)c(=O)c2c(C)n1Cc1ccc(Cl)cc1`: the max response is -3.5%.

For `Cc1cccc(OCC(=O)NC2CC(C)(C)NC(C)(C)C2)c1`, the max response was -1.93%.

On to `Cc1cccc(Nc2nc(-c3ccccc3)cs2)n1`, for which the max response was 56.2% (active).

Regarding `Cc1oc2cc([N+](=O)[O-])c(O)c([N+](=O)[O-])c2c1C(=O)c1ccc(Br)cc1`, the max response is -7.47%.

With `O=C(Nc1nc(-c2ccc(-c3ccccc3)cc2)cs1)c1cnccn1`, the max response was 35.3% (active).

Take `COc1cccc2cc(C(N)=O)/c(=N\NC(=O)c3ccccc3)oc12`: the max response is 36.9% (active).

Consider `CC(C)Cc1nnc(NC(=O)CCc2ccccc2)s1`, for which the max response is -1.48%.

Regarding `CCCn1c(SCC(N)=O)nnc1C(C)C`, the max response is -4.34%.

In the case of `Cc1ccccc1N/N=C/c1ccc(N2CCOCC2)cc1`, the max response is 21.1% (active).

With `O=C(/C=C/c1ccc(Cl)cc1Cl)NCc1ccco1`, the max response was 34.8% (active).

Consider `CCOC(=O)CSc1nnc(CNc2nc(-c3ccccc3)cs2)n1C`, for which the max response was -0.673%.

Take `CCN1C(=O)C(C(=O)NC(C)c2ccccc2)C2CC1(C)Oc1ccccc12` (configuration not stated): the max response is -6.07%.

For `CN(CC(=O)NCc1ccc(Cl)cc1)S(=O)(=O)c1cccs1`, the max response is 10.2% (active).

On to `Cn1cnnc1SCc1nnc(-c2ccccc2Br)o1`, for which the max response was 24% (active).

For the compound `Cc1[nH]c2ccccc2c1C(=O)CN1CCCC(C)C1` (configuration not stated), the max response is 4.44%.

Take `COc1ccccc1NC(=O)CSc1nc2sc3c(c2c(=O)n1-c1ccccc1)CCN(C)C3`: the max response was 33.2% (active).

Turning to `Cc1ccnc(NC(=O)CCC(=O)N(CC(=O)NCc2ccccc2)Cc2ccco2)c1`, the max response was -2.62%.

With `C/C(=N\NC(N)=S)c1ccncc1`, the max response was -1.83%.

`CC(C)(C)c1cc2cccnc2n1Cc1cccc(F)c1`: the max response is -4.56%.

In the case of `COc1ccc(-c2cc(=O)oc3cc(OCC(=O)N(C)C4CCS(=O)(=O)C4)ccc23)cc1` (configuration not stated), the max response is 3.93%.

Consider `COc1cc(OC)c(OC)cc1/C=N/Nc1ncnc2c1[nH]c1ccc(C)cc12`, for which the max response is -3.15%.

As for `CC(C)(C)C1C/C(=C/c2ccco2)C(=O)/C(=C/c2ccco2)C1` (configuration not stated), the max response was 46.9% (active).

For `CCOc1ccc(N2CC(C(=O)NCc3ccccn3)CC2=O)cc1` (configuration not stated), the max response is -11.6%.

With `Cc1cnc(CN(C)C(=O)C2CCC(=O)N(CCc3cccc(F)c3)C2)[nH]1` (configuration not stated), the max response was -1.18%.

In the case of `COc1ccc(S(=O)(=O)N(C)C)cc1NC(=O)CSc1ncccn1`, the max response was 8.4%.

For `Cn1c(SCC(=O)N2CCCc3ccccc32)nc2ccccc2c1=O`, the max response is -3.04%.

Turning to `Cn1sc(NC(=O)c2ccccc2)nc1=O`, the max response was 9.66%.

For `Cc1cc(-c2ccc(C)c(S(=O)(=O)NC(C)Cc3ccco3)c2)on1` (configuration not stated), the max response is 17.2%.

With `O=c1[nH]c(SCc2cccc(F)c2)nc2ccccc12`, the max response is 0.0734%.

As for `CCOc1ccccc1NC(=O)C1CCCN(S(=O)(=O)c2ccccc2)C1` (configuration not stated), the max response is -1.93%.

Consider `CC(=O)N1c2ccc(S(=O)(=O)N(C)CC(=O)N(C)Cc3ccccc3)cc2CC1C` (configuration not stated), for which the max response is -2.22%.

Turning to `Cc1cccc(OC(C)C(=O)N2CCc3ccccc3C2)c1` (configuration not stated), the max response is -3.38%.

As to `CC(=O)c1c(C)oc2ccc(NS(=O)(=O)c3ccc(C(=O)O)cc3)cc12`, the max response is -0.66%.

`O=S(=O)(c1cccc(-c2nnc3n2CCCCC3)c1)N1CCOCC1`: the max response is -0.622%.

In the case of `CC1(C)CC(CC(=O)O)C(=O)O1` (configuration not stated), the max response was -0.893%.

Turning to `CC(=O)c1c(C)[nH]c(C(=O)OCC(=O)Nc2sc3c(c2C#N)CCCC3)c1C`, the max response is -1.13%.

Regarding `O=C(Nc1ccc2nccnc2c1)c1ccco1`, the max response is 36.2% (active).

For `Cc1cc(NC(=O)CSc2nnc(-c3ccc(Cl)s3)o2)no1`, the max response was 5.82%.

Consider `COC(=O)CSc1ncnc2c1cnn2-c1ccc(C)cc1C`, for which the max response is -8.2%.

Consider `O=c1c2c(-c3ccccc3)ccnc2[nH]n1-c1ccccc1`, for which the max response was 9.85%.

`CCN1CCN(C(=O)C2CCN(S(=O)(=O)c3cc(Cl)ccc3Cl)CC2)CC1`: the max response is -1.01%.

For the compound `Cc1nc2ccccc2cc1C(=O)N/N=C/c1ccc([N+](=O)[O-])cc1`, the max response is -1.28%.

As for `Cc1ccc2[nH]c(C(=O)O)c(NC(=O)c3ccccc3[N+](=O)[O-])c2c1`, the max response was -2.43%.

In the case of `Cn1c(CNc2nc(-c3ccccc3)cs2)nnc1SCC(=O)c1ccccc1`, the max response was -2.68%.

As to `Oc1ccccc1C=NC1CCCCC1N=Cc1ccccc1O` (configuration not stated), the max response was 6.63%.

`Cn1cnnc1SCC(=O)NNC(=O)COc1ccc(Br)cc1`: the max response was -2.49%.

Take `O=C(c1ccc2c(c1)OCO2)N1CCOCC1`: the max response is -3.42%.

Regarding `O=C(Nc1ccc(F)cc1F)N1CCCN(CCOc2ccccc2)CC1`, the max response was -1.88%.

Regarding `CC(=O)c1nn(-c2cccc(C(F)(F)F)c2)c(=O)[nH]c1=O`, the max response is -1.16%.

In the case of `COC(=O)c1ccc(Oc2nc(NC(C)C)nc(SC)n2)cc1`, the max response is 9.19% (active).

As for `Cc1ccccc1NC(=O)NCC1CCN(Cc2cccc(Cl)c2)CC1`, the max response was -4.17%.

For the compound `CC1(C)CC2CC(C)(CN2c2ncnc3ccc(Br)cc23)C1` (configuration not stated), the max response is -0.269%.

Consider `Cn1c(CSCC(=O)Nc2ccccc2)nnc1SCc1ccccc1`, for which the max response is 1.76%.
